The OligoGym collection

Each sequence was assayed against TCEANC2 (assay: pooled miR-30 sensor sort-seq; sequence = guide strand). Conditions: shRNA.
Further: reference of the scale not given here.

Sequence | sensor-assay potency score (higher = more potent)
TTCACAGTGTGACCTATCCTTG | -0.944
TTTTCTTCTTTAATTCTTGTAA | -0.255
TTACGCATCTTGTTCACAGTGT | 0.769
TTCTACAACCACAACTCTCTTC | -0.1
TTTCTGAGCATTTTTCCTCAAC | -1.1
TACAACCACAACTCTCTTCAGA | -0.694

These sequences were tested against TCERG1 in the same assay as above. Conditions: shRNA.

Sequence | sensor-assay potency score (higher = more potent)
TATCAGACCATGACACATCTGA | 0.29
TTGTGCTTGCACTTGTGCCTGG | 0.389
TGGATCGACAGCATTGTCGGAG | -0.29
TTTATTATCGTCTCTCTTCCGT | 0.45
TTCTGATTGCTGAATAACCTTA | -0.804
TTGCTTTGAATCTTGAATCTTT | 0.533
TGAATCTTGAATCTTTAGCATG | -1.15
TTAATCTTCTCTTCTAACTTTT | -0.478
TTGTCTTTTACTTTGCTCCATC | -0.934
TACATACTGATCAAACACCTGT | 0.349
TTATTATCGTCTCTCTTCCGTT | -0.906
TTGATGAACTATCTACTGCTTT | -0.0553

These sequences were tested against TCL1B in the same assay as above. Conditions: shRNA.

Sequence | sensor-assay potency score (higher = more potent)
TCCTCATCTTCGTAGATGCCAG | -1.52
TTGAACCGCACGACCACAGTCA | -0.246
ATGCTGGGTTCATATCTGCTGC | -1.39
TTCATATCTGCTGCCCTGGGAG | -0.879
TGTTAGGACCAGCTGCTCCATA | -1.25
TTTCCCAGAAACTGGAATCCGC | -0.902
TCTGGATCCACAGACGGCCAGG | -1.15
TCTGCTATTTCCCAGAAACTGG | -1.48
TGCTCCATAGAGTCAATCTGGC | -0.928
TACATGAAGATCCTCACTGAGG | -0.791
TTAATTAACCAGTACTGTGAGG | -0.714
AACTGGAATCCGCTGCTCGGTA | -1.06

The sequences below were run against TCTN3 in the same assay as above. Conditions: shRNA.

Sequence | sensor-assay potency score (higher = more potent)
TTAGAATCCATGAAAACTCTTG | 0.212
TTTATAGCTGAAATGCTGCAGT | 0.223
TATAGGAATCGAACTCCTGATA | -0.82
TTACTCTCTAGGAAACCTGCAG | 0.205
TTGGTCTCTATCTCATAGGTGA | -0.211
TTTTAACAGAGCAACTTCCATT | -0.964
TATATCATCAGTCAGAGCCAAG | -1.46
TTTTACTCTCTAGGAAACCTGC | -1.11
TTGTCTACACAAACCCAGCTTG | -0.828
TAACTTGCTGAGAATCCTGTAT | -0.198
